Conditions in all cases: mRNA level, 48 h; actives raise or lower the signal
Read-out in assay [1]: Glutamate-cysteine ligase catalytic (GCLC), GCLC (gene 2729)
Briefly: LTEA_HepaRG_GCLC: Life Technologies and Expression Analysis (LTEA) Assay for Glutamate-cysteine ligase catalytic (GCLC) using HepaRG (AID 2283498). A digest of the protocol: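 Read-out is GCLC transcript level by Fluidigm-based TaqMan qRT-PCR, normalized to three housekeeping genes and fitted in both directions relative to 0.5% DMSO. Human HepaRG cells received chemicals for 48 h, up to 100 uM.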

Read-out in assay [2]: growth arrest and DNA damage 45 (GADD45G), GADD45G (gene 10912)
As to the kind of experiment: LTEA_HepaRG_GADD45G: Life Technologies and Expression Analysis (LTEA) Assay for growth arrest and DNA damage 45 (GADD45G) using HepaRG (AID 2283499). In short, it runs like this:
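GADD45G transcript level by qRT-PCR (housekeeping-normalized: ACTB, GAPDH, POLR2A) after 48 h chemical treatment of a single HepaRG lot in serum-free induction medium; eight-point half-log series up to 100 uM in 0.5% DMSO, duplicates, up- or down-regulation scored.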

Read-out in assay [3]: Glutamate-cysteine ligase regulatory (GCLM), GCLM (gene 2730)
As to the kind of experiment: LTEA_HepaRG_GCLM: Life Technologies and Expression Analysis (LTEA) Assay for Glutamate-cysteine ligase regulatory (GCLM) using HepaRG (AID 2283500). A digest of the protocol: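 Differentiated HepaRG cells exposed 48 h in serum-free induction medium to eight half-log concentrations up to 100 uM (0.5% DMSO). GCLM mRNA by TaqMan qRT-PCR, normalized to ACTB, GAPDH and POLR2A; bidirectional fit versus DMSO.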

Read-out in assay [4]: Glutathione S-transferase M3 (GSTM3), GSTM3 (gene 2947)
As to the kind of experiment: LTEA_HepaRG_GSTM3: Life Technologies and Expression Analysis (LTEA) Assay for Glutathione S-transferase M3 (GSTM3) using HepaRG (AID 2283501). A digest of the protocol: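 GSTM3 transcript levels came from Fluidigm TaqMan qRT-PCR normalized to three housekeeping genes, fitted in both directions against DMSO. HepaRG cultures received chemicals for 48 h in serum-free induction medium (0.5% DMSO), 8 half-log concentrations up to 100 uM, duplicate.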

Read-out in assay [5]: Heat shock 70 kDa protein 1 (HSPA1A), gene 3303
As to the kind of experiment: LTEA_HepaRG_HSPA1A: Life Technologies and Expression Analysis (LTEA) Assay for Heat shock 70 kDa protein 1 (HSPA1A) using HepaRG (AID 2283502). A digest of the protocol: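 Human HepaRG cells in serum-free induction medium were exposed in duplicate for 48 h to 8 half-log concentrations, highest 100 uM, in 0.5% DMSO. HSPA1A mRNA read by TaqMan qRT-PCR, normalized to ACTB, GAPDH, POLR2A, fitted bidirectionally against DMSO.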

Read-out in assay [6]: Hypoxia-inducible factor 1-alpha (Homo sapiens) (UniProt Q16665)
Briefly: LTEA_HepaRG_HIF1A: Life Technologies and Expression Analysis (LTEA) Assay for Hypoxia-inducible factor 1 (HIF1A) Trancription factor using HepaRG (AID 2283503). A digest of the protocol:
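Differentiated HepaRG cells in serum-free induction medium exposed 48 h, in duplicate, to 8-point half-log series from 100 uM in 0.5% DMSO. HIF1A mRNA measured by TaqMan qRT-PCR, normalized to ACTB/GAPDH/POLR2A, fitted bidirectionally versus DMSO.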

Read-out in assay [7]: 3-Hydroxy-3-Methylglutaryl-CoA Synthase 2 (HMGCS2), HMGCS2 (gene 3158)
As to the kind of experiment: LTEA_HepaRG_HMGCS2: Life Technologies and Expression Analysis (LTEA) Assay for 3-Hydroxy-3-Methylglutaryl-CoA Synthase 2 (HMGCS2) using HepaRG (AID 2283504). In short, it runs like this:
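Readout is HMGCS2 transcript by qRT-PCR, housekeeping-normalised (ACTB/GAPDH/POLR2A) and fitted bidirectionally against 0.5% DMSO. Differentiated HepaRG cells received chemicals 48 h, duplicate wells, eight half-log concentrations topping at 100 uM.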

Read-out in the next assay: HGF (gene 3082)
Briefly: LTEA_HepaRG_HGF: Life Technologies and Expression Analysis (LTEA) Assay for Hepatocyte Growth Facto (HGF) using HepaRG (AID 2283505). In short, it runs like this: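 HGF transcript was quantified by TaqMan qRT-PCR against three housekeeping genes after 48 h treatment of HepaRG cells. Exposure ran in duplicate over eight half-log steps topping at 100 uM in 0.5% DMSO vehicle.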

Read-out in assay [8]: Insulin Like Growth Factor 1 (IGF1), IGF1 (gene 3479)
As to the kind of experiment: LTEA_HepaRG_IGF1: Life Technologies and Expression Analysis (LTEA) Assay for Insulin Like Growth Factor 1 (IGF1) using HepaRG (AID 2283506). In short, it runs like this: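 Differentiated HepaRG cells in serum-free induction medium, exposed 48 h in duplicate to 8 half-log concentrations up to 100 uM in 0.5% DMSO. IGF1 mRNA by Fluidigm qRT-PCR, normalised to ACTB, GAPDH and POLR2A.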

Read-out in assay [9]: Intercellular Adhesion Molecule 1 (ICAM1), ICAM1 (gene 3383)
As to the kind of experiment: LTEA_HepaRG_ICAM1: Life Technologies and Expression Analysis (LTEA) Assay for Intercellular Adhesion Molecule 1 (ICAM1) using HepaRG (AID 2283507). In short, it runs like this: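 ICAM1 transcript levels measured by qRT-PCR, normalized to three housekeeping genes (ACTB, GAPDH, POLR2A), after 48 h chemical exposure of HepaRG cells. Duplicate eight-point half-log series from 100 uM in 0.5% DMSO; gain or loss fitted against vehicle.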

Read-out in assay [10]: Insulin-like growth factor-binding protein 1 (IGFBP1), IGFBP1 (gene 3484)
As to the kind of experiment: LTEA_HepaRG_IGFBP1: Life Technologies and Expression Analysis (LTEA) Assay for Insulin-like growth factor-binding protein 1 (IGFBP1) using HepaRG (AID 2283508). In short, it runs like this: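 Read-out is qRT-PCR transcript level normalized to three housekeeping genes, fitted in both directions against 0.5% DMSO. Differentiated HepaRG cells received eight half-log concentrations (top 100 uM) in duplicate for 48 h in serum-free induction medium.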

Read-out in assay [11]: Interleukin 6 (IL6), IL6 (gene 3569)
As to the kind of experiment: LTEA_HepaRG_IL6: Life Technologies and Expression Analysis (LTEA) Assay for Interleukin 6 (IL6) using HepaRG (AID 2283509). In short, it runs like this:
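HepaRG, ~100,000 cells/well, 48 h pre-culture; serum-free induction medium; cmpd 8-pt half-log from 100 uM, 0.5% DMSO, duplicate, 48 h. Lysis in RLT, TaqMan qRT-PCR; gain or loss vs DMSO.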

Read-out in assay [12]: Interleukin 6 Receptor (IL6R), IL6R (gene 3570)
Briefly: LTEA_HepaRG_IL6R: Life Technologies and Expression Analysis (LTEA) Assay for Interleukin 6 Receptor (IL6R) using HepaRG (AID 2283510). In short, it runs like this: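 Differentiated HepaRG cells, plated 48 h, then exposed in duplicate for 48 h in serum-free induction medium to 8 half-log concentrations (top 100 uM, 0.5% DMSO). IL6R mRNA measured by TaqMan qRT-PCR, normalized to ACTB/GAPDH/POLR2A; bidirectional fit vs DMSO.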

Read-out in assay [13]: Potassium channel subfamily K member 1 (KCNK1), KCNK1 (gene 3775)
Briefly: LTEA_HepaRG_KCNK1: Life Technologies and Expression Analysis (LTEA) Assay for Potassium channel subfamily K member 1 (KCNK1) using HepaRG (AID 2283511). In short, it runs like this:
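Gain or loss of KCNK1 mRNA is the read-out, quantified by qRT-PCR against three housekeeping genes after 48 h chemical treatment of human HepaRG liver cells. Concentrations ran from 100 uM downward in half-log steps, vehicle 0.5% DMSO.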

Read-out in assay [14]: Keratin 19 (KRT19), KRT19 (gene 3880)
As to the kind of experiment: LTEA_HepaRG_KRT19: Life Technologies and Expression Analysis (LTEA) Assay for Keratin 19 (KRT19) using HepaRG (AID 2283512). A digest of the protocol:
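KRT19 transcript measured by TaqMan qRT-PCR, referenced to three housekeeping genes, after HepaRG cells received test chemicals for 48 h. Eight half-log concentrations, top 100 uM, 0.5% DMSO vehicle; increases and decreases both fitted.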

Read-out in assay [15]: JUN Transcription Factor, JUN (gene 3725)
Briefly: LTEA_HepaRG_JUN: Life Technologies and Expression Analysis (LTEA) Assay for JUN Transcription Factor using HepaRG (AID 2283513). A digest of the protocol:
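HepaRG cells, 48 h post-plating, exposed 48 h in serum-free induction medium to 8-point half-log series (top 100 uM, 0.5% DMSO), duplicate; mRNA by qRT-PCR (TaqMan, Fluidigm), normalized to ACTB/GAPDH/POLR2A; bidirectional fit vs DMSO.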

Read-out in assay [16]: Lipase C (LIPC), LIPC (gene 3990)
As to the kind of experiment: LTEA_HepaRG_LIPC: Life Technologies and Expression Analysis (LTEA) Assay for Lipase C (LIPC) using HepaRG (AID 2283514). A digest of the protocol: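 Read-out is LIPC transcript level by TaqMan qRT-PCR, normalized to three housekeeping genes, after 48 h chemical treatment of human HepaRG liver cells. Curves span eight concentrations topping at 100 uM; activity in either direction scored relative to 0.5% DMSO.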

Read-out in assay [17]: Lipoprotein lipase (LPL), LPL (gene 4023)
Briefly: LTEA_HepaRG_LPL: Life Technologies and Expression Analysis (LTEA) Assay for Lipoprotein lipase (LPL) using HepaRG (AID 2283515). In short, it runs like this: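 Read-out is LPL transcript level by qRT-PCR, normalized to three housekeeping genes and fitted bidirectionally against the DMSO control. Human HepaRG cells received chemicals for 48 h at up to 100 uM.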

Read-out in assay [18]: MicroRNA 122 (MIR122), gene 406906
As to the kind of experiment: LTEA_HepaRG_MIR122: Life Technologies and Expression Analysis (LTEA) Assay for MicroRNA 122 (MIR122) using HepaRG (AID 2283516). Further: the transcript read is the microRNA miR-122. A digest of the protocol:
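Differentiated human HepaRG cells in serum-free induction medium exposed 48 h to 8 half-log concentrations from 100 uM in 0.5% DMSO, duplicate. MIR122 quantified by Fluidigm TaqMan qRT-PCR, normalised to ACTB, GAPDH, POLR2A; fold change fitted bidirectionally versus DMSO.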

Read-out in assay [19]: matrix metalloproteinase-10 (MMP10), MMP10 (gene 4319)
Briefly: LTEA_HepaRG_MMP10: Life Technologies and Expression Analysis (LTEA) Assay for matrix metalloproteinase-10 (MMP10) using HepaRG (AID 2283517). In short, it runs like this:
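Gain or loss of MMP10 mRNA is fitted relative to the 0.5% DMSO vehicle. The human hepatic line HepaRG receives a 48-hour serum-free exposure, in duplicate, with a maximum concentration of 100 uM.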

Calls of active or inactive are those of the source. How the source made its calls: active means hit-call score of the fitted dose curve at least 0.9, where 1 is the maximum; inactive means score below 0.9.

This note sets out measurements from PubChem BioAssay (EPA / NIEHS).

What is called AC50 is the concentration giving half of the maximal activity seen.

Hypoxia-inducible factor 1-alpha (Homo sapiens), sequence (Q16665 whole entry, looked up): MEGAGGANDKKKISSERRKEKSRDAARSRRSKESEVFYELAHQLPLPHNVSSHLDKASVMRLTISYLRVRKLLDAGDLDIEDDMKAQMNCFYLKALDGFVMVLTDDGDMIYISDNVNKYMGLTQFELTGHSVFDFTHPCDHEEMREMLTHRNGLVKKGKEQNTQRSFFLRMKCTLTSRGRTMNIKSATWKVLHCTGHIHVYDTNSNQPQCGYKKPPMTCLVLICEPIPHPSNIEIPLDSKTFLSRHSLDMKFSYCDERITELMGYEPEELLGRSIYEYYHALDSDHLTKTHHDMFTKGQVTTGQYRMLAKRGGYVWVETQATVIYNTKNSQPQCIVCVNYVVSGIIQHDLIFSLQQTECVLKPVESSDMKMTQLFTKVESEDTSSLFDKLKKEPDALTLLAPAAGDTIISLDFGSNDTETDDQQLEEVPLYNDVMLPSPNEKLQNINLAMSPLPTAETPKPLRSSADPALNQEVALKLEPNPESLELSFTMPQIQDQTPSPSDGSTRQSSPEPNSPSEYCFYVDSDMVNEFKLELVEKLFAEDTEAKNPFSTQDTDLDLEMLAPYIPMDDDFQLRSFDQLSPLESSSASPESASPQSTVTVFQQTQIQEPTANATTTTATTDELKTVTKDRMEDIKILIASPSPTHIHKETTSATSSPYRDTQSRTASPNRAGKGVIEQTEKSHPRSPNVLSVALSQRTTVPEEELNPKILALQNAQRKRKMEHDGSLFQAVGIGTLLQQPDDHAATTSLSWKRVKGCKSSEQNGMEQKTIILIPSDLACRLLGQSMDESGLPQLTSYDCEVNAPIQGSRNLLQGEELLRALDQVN

With `CC[C@H](C)C(=O)O[C@H]1C[C@H](O)C=C2C=C[C@H](C)[C@H](CC[C@@H](O)C[C@@H](O)CC(=O)O)[C@H]21`, the molecule was called inactive in [1], in assay [2], in [3], in assay [4], in assay [5] and in [6]. Besides, the outcome (in assay [7]; in the assay with HGF (gene 3082); in assay [8]; in assay [9]; in assay [10]; in assay [11]) was inactive. In addition, the call in assay [12], in assay [13], in assay [14], in assay [15], in assay [16] and in assay [17] was inactive. For the same molecule, the result in [18] was inactive.
On to `NC(=O)NN=Cc1ccc([N+](=O)[O-])o1`, for which the call in assay [1], in assay [2], in assay [4], in [5], in assay [11] and in assay [14] was inactive. In addition, the result in assay [17] and in assay [18] was inactive. In addition, the half-maximal activity concentration (AC50) in [3] is 9.92 µM (active); in assay [7], 13.3 µM (active); in the assay with HGF (gene 3082), 12.4 µM (active); in assay [8] it was 9.92 µM (active); in [9] it was 0.211 µM (active); in assay [10] it was 50 µM (active). Besides, the AC50 in [13] was 0.223 µM (active); in assay [15], 11.6 µM (active); in [16] it was 0.233 µM (active).
Take `CCCc1ccccc1`: the molecule was classed as inactive in assay [1], in [2], in assay [3], in assay [4], in assay [5] and in assay [6]. Also, the molecule was called inactive (in assay [7]; with HGF (gene 3082); in assay [8]; in assay [9]; in [10]; in assay [11]). Also, the result in [12], in [13], in [15], in assay [16], in assay [17] and in [18] was inactive. For the same molecule, the molecule was called inactive in assay [19].
